Where “and” joins values, the source holds several entries; their conditions need not be identical. Equal values may be shown once. Unmarked numbers belong to inactive results. Inconclusive results are not listed. Calls of active or inactive are those of the source. Calls follow the shape of the dose curve; as a rule, active = well fitted activation curve with a large enough effect; inconclusive = small, poorly fitted or top-dose-only effect; inactive = flat fitted curve, though single readings scatter.
assay: Cellular Toxicity (caspase-3) Hek293 (AID 664); settings: HEK293 caspase-3 activation, DMSO = 0%, 100 µM tamoxifen = 100%; series mostly up to 92.2 µM;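 also: cells exposed to compound for 16 h at 37 °C before readout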
How it was run: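 Activation of caspase-3/7 is measured as increased luminescence from cleaved peptide-aminoluciferin substrate in HEK293 cells treated 16 hours at 37 °C. AC50 values come from Hill-equation fits of concentration-response data.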

Question: For `CCOP(=S)(OCC)SCSC(C)(C)C`, which outcome is on record?
Answer: inactive

Question: Which outcome does the source give for `C=C(C)C#N` here?
Answer: inactive

Question: For `Nc1c(Cl)c(Cl)nc(C(=O)O)c1Cl`, which outcome is on record?
Answer: inactive

Question: Which outcome does the source give for `CC(C)(C)OOC(C)(C)C` here?
Answer: inactive

Question: For `Cc1ccc([N+](=O)[O-])cc1C`, which outcome is on record?
Answer: inactive

Question: For `Cc1ccc2ccccc2c1`, which outcome is on record?
Answer: inactive

Question: For `Clc1ccc2ccccc2c1`, which outcome is on record?
Answer: inactive

Question: Which outcome does the source give for `OCC1CO1` (stereo unspecified) here?
Answer: inactive

Question: Which outcome does the source give for `N#CCCCl` here?
Answer: inactive

Question: Which outcome does the source give for `O=NN(CCO)CCO` here?
Answer: inactive

Question: With `CCCC(=O)Cl` as the compound, how does the outcome read?
Answer: inactive

Question: For `NC(=S)Nc1ccccc1`, which outcome is on record?
Answer: inactive

Question: Which outcome does the source give for `C=C(Cl)Cl` here?
Answer: inactive

Question: With `COc1ccc(C=O)cc1OC` as the compound, how does the outcome read?
Answer: inactive

Question: With `c1ccc2c(c1)CCCC2` as the compound, how does the outcome read?
Answer: inactive

Question: For `O=NN(c1ccccc1)c1ccccc1`, which outcome is on record?
Answer: inactive

assay: Cellular Toxicity (caspase-3) N2a (AID 665); settings: N2a cells, luminescence, normalized: DMSO 0%, 10 µM staurosporine 100%; at 92.2 µM (top of the series);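 also: compound exposure lasted 16 h at 37 °C before readout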
How it was run: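 Plated mouse neuroblastoma N2a cells received titrated compounds for 16 h in complete medium. Caspase activity was then detected with a peptide-aminoluciferin luminescent reagent.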

Question: With `Brc1ccccc1` as the compound, how does the caspase-3 activation read?
Answer: 0.903%

Question: With `CCOP(=S)(OCC)SCSC(C)(C)C` as the compound, how does the caspase-3 activation read?
Answer: -3.31%

Question: With `C=C(C)C#N` as the compound, how does the caspase-3 activation read?
Answer: -1.66%

Question: For `CCSC(=O)Cl`, which caspase-3 activation is on record?
Answer: -2.14%

Question: With `Cc1cccc([N+](=O)[O-])c1` as the compound, how does the caspase-3 activation read?
Answer: 2.99%

Question: For `Nc1c(Cl)c(Cl)nc(C(=O)O)c1Cl`, which caspase-3 activation is on record?
Answer: -2.12%

Question: With `CC(C)(C)OOC(C)(C)C` as the compound, how does the caspase-3 activation read?
Answer: 0.408%

Question: With `C=C(C)C(=O)OCC1CO1` (stereo unspecified) as the compound, how does the caspase-3 activation read?
Answer: -4.34%

Question: For `Cc1ccc([N+](=O)[O-])cc1C`, which caspase-3 activation is on record?
Answer: -3.15%

Question: With `O=[N+]([O-])c1ccc(Cl)c(Cl)c1` as the compound, how does the caspase-3 activation read?
Answer: -2.95%

Question: Which caspase-3 activation does the source give for `C=CC(=C)C` here?
Answer: -1.13%

Question: Which caspase-3 activation does the source give for `Cc1ccc2ccccc2c1` here?
Answer: -4.52%

Question: With `Nc1ccccc1Cl` as the compound, how does the caspase-3 activation read?
Answer: 1.48%

Question: With `Clc1ccc2ccccc2c1` as the compound, how does the caspase-3 activation read?
Answer: 4.04%

Question: For `[O-][Br+2]([O-])O`, which caspase-3 activation is on record?
Answer: -9.36% and -10.4%

Question: For `Clc1nc(Cl)nc(Nc2ccccc2Cl)n1`, which caspase-3 activation is on record?
Answer: 0.587%

Question: With `OCC1CO1` (stereo unspecified) as the compound, how does the caspase-3 activation read?
Answer: -2.46%

Question: For `C=CCOC(=O)c1ccccc1N`, which caspase-3 activation is on record?
Answer: -3.47%

Question: For `C=CC(N)=O`, which caspase-3 activation is on record?
Answer: -0.525% and -0.998%

Question: With `CC(C)(c1ccccc1)c1ccc(O)cc1` as the compound, how does the caspase-3 activation read?
Answer: 1.43%

Question: For `CCN(CC)c1ccccc1`, which caspase-3 activation is on record?
Answer: -1.42%

Question: For `S=C=Nc1cccc2ccccc12`, which caspase-3 activation is on record?
Answer: 0.808%

Question: For `N#CCCCl`, which caspase-3 activation is on record?
Answer: -0.53% and -2.33%

Question: Which caspase-3 activation does the source give for `O=NN(CCO)CCO` here?
Answer: -1.3%

Question: For `Cc1ccccc1N`, which caspase-3 activation is on record?
Answer: -5.28% and -1.86%

Question: For `C=CCOC(C)=O`, which caspase-3 activation is on record?
Answer: -3.6%

Question: Which caspase-3 activation does the source give for `CCCC(=O)Cl` here?
Answer: 4.05%

Question: Which caspase-3 activation does the source give for `NC(=S)Nc1ccccc1` here?
Answer: -3.2% and -1.82%

Question: With `O=C(Cl)/C=C/C(=O)Cl` as the compound, how does the caspase-3 activation read?
Answer: -4.67%

Question: Which caspase-3 activation does the source give for `C=C(Cl)Cl` here?
Answer: 1.75%

Question: Which caspase-3 activation does the source give for `ClCBr` here?
Answer: -2%

Question: For `COc1ccc(C=O)cc1OC`, which caspase-3 activation is on record?
Answer: -1.73%

Question: For `C=CC(=O)OCC`, which caspase-3 activation is on record?
Answer: -1.92%

Question: Which caspase-3 activation does the source give for `c1nc[nH]n1` here?
Answer: -1.83%

Question: With `c1ccc2c(c1)CCCC2` as the compound, how does the caspase-3 activation read?
Answer: 1.3%

Question: For `CCCSC(=O)Cl`, which caspase-3 activation is on record?
Answer: -1.31%

Question: Which caspase-3 activation does the source give for `Clc1cccc(C(Cl)(Cl)Cl)n1` here?
Answer: -0.536%

Question: Which caspase-3 activation does the source give for `O=NN(c1ccccc1)c1ccccc1` here?
Answer: 0.181%

Question: Which caspase-3 activation does the source give for `C1CCC2CCCCC2C1` (stereo unspecified) here?
Answer: -0.192%

Question: Which caspase-3 activation does the source give for `CC(O)CCl` (stereo unspecified) here?
Answer: 3.17%
